Source: PubChem BioAssay (Tox21)
Records with an inconclusive call do not appear. The source made the active and inactive calls. Unless noted, calls follow the shape of the dose curve; as a rule, active = well fitted curve in the direction sought with a large enough effect in the repeat runs; inconclusive = weak or mixed curves; inactive = no such curve, though single readings can be large; an effect the other way counts as inactive or inconclusive.

Assays:
[1] = qHTS assay to identify aromatase inhibitors - cell viability counter screen (AID 743084);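 also: cells stimulated with testosterone during compound exposure; nearly all actives have a fitted effect of over 55% in size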
[2] = qHTS assay to identify small molecule that activate the aryl hydrocarbon receptor (AhR) signaling pathway - cell viability counter screen (AID 743086);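 also: HepG2 liver cells carrying the AhR DRE luciferase reporter; series mostly up to about 70 µM; nearly all actives have a fitted effect of over 45% in size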
How it was run: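 Cytotoxicity counter screen: CellTiter-Fluor signal (30 min, 37 C) in 4000 HepG2 cells/well carrying the DRE-luciferase reporter, following 24 h compound exposure at 37 C.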

[3] = qHTS assay to identify small molecule antagonists of the peroxisome proliferator-activated receptor gamma (PPARg) signaling pathway - cell viability counter screen (AID 743194); also: nearly all actives have a fitted effect of over 55% in size
How it was run: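 Viability was measured as CellTiter-Glo luminescence in GeneBLAzer PPARg UAS-bla HEK293H cells. These cells had been exposed 17 h at 37 C to compounds together with rosiglitazone at 50 nM final, with the beta-lactamase readout taken in the same wells.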

[4] = qHTS assay for small molecule agonists of the antioxidant response element (ARE) signaling pathway - cell viability counter screen (AID 743203; calls by dose curve; also: nearly all actives have a fitted effect of over 55% in size)
How it was run: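 CellSensor ARE-bla HepG2 cells, 2,000 per well, rested 5 hrs at 37C/5% CO2, then exposed to compound in DMSO for 16 hrs; viability read as CellTiter-Glo luminescence after 30 min at room temperature, in the reporter wells.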

[5] = qHTS assay for small molecule activators of the heat shock response signaling pathway - cell viability counter screen (AID 743209); also: nearly all actives have a fitted effect of over 50% in size
How it was run: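 CellSensor HSE-bla HeLa cells, plated overnight at 37 C/5% CO2, were exposed to compounds in DMSO for 5 h at 37 C. Viability was then read in the same wells by CellTiter-Glo luminescence after 30 min at room temperature.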

[6] = qHTS assay for small molecule activators of the heat shock response signaling pathway (AID 743210; active = well fitted activation curve with a large enough effect in the signal ratio in the repeat runs, with a control signal flat, not every such curve was filed as active; the % refers to the signal ratio;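 also: HeLa cells with beta-lactamase reporter driven by heat shock elements; series mostly up to about 63 µM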)
How it was run: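 In HSE-bla HeLa cells, 5 h compound incubation (37 C) precedes addition of LiveBLAzer B/G substrate; after 2.5 h at room temperature, fluorescence intensity indicates reporter induction.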

[7] = target: Peroxisome proliferator-activated receptor gamma (Homo sapiens) (UniProt P37231); test: qHTS assay to identify small molecule agonists of the peroxisome proliferator-activated receptor gamma (PPARg) signaling pathway (AID 743094; active = well fitted activation curve with a large enough effect in the signal ratio in the repeat runs, not every such curve was filed as active; the % refers to the signal ratio)
How it was run: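 GeneBLAzer PPARg UAS-bla HEK293H cells carrying a stably integrated beta-lactamase reporter were pre-incubated 5 h at 37C, then exposed to compounds in DMSO for 17 h at 37C; LiveBLAzer B/G FRET substrate was added for 1 h at room temperature and fluorescence read.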

[8] = qHTS assay for small molecule agonists of the antioxidant response element (ARE) signaling pathway (AID 743202; active = well fitted activation curve with a large enough effect in the signal ratio in the repeat runs, not every such curve was filed as active; the % refers to the signal ratio)
How it was run: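 An ARE-responsive beta-lactamase gene stably integrated in HepG2 cells serves as reporter. After 5 h plating and 16 h compound incubation at 37 C, fluorescence of the B/G FRET substrate was measured.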

[9] = target: Peroxisome proliferator-activated receptor gamma (Homo sapiens) (UniProt P37231); test: qHTS assay to identify small molecule antagonists of the peroxisome proliferator-activated receptor gamma (PPARg) signaling pathway (AID 743191; calls by dose curve; also: series mostly up to about 63 µM; nearly all actives have a fitted effect of over 30% in size)
How it was run: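 Beta-lactamase reporter under UAS control in HEK293H PPARg-bla cells; compound treatment 17 h at 37C. Read-out: fluorescence intensity after 1 h room-temperature incubation with LiveBLAzer B/G FRET substrate.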

[10] = target: Aryl hydrocarbon receptor (Homo sapiens) (UniProt P35869); test: qHTS assay to identify small molecule that activate the aryl hydrocarbon receptor (AhR) signaling pathway (AID 743085);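 also: HG2L7.5c1 human HepG2 liver cells with stably integrated DRE-driven firefly reporter; series mostly up to about 70 µM; nearly all actives have a fitted effect of over 15% in size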
How it was run: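 Steps: seed HepG2-AhR-luc cells; allow 5 h at 37C; pin-transfer test compound or vehicle; incubate 24 h at 37C; add viability dye (30 min, 37C) and read fluorescence; add luciferase substrate (30 min, RT) and read luminescence.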
% is scaled to controls: 0 for no effect and ±100 for the full control effect.

Chain of Peroxisome proliferator-activated receptor gamma (Homo sapiens) (P37231 whole entry, looked up): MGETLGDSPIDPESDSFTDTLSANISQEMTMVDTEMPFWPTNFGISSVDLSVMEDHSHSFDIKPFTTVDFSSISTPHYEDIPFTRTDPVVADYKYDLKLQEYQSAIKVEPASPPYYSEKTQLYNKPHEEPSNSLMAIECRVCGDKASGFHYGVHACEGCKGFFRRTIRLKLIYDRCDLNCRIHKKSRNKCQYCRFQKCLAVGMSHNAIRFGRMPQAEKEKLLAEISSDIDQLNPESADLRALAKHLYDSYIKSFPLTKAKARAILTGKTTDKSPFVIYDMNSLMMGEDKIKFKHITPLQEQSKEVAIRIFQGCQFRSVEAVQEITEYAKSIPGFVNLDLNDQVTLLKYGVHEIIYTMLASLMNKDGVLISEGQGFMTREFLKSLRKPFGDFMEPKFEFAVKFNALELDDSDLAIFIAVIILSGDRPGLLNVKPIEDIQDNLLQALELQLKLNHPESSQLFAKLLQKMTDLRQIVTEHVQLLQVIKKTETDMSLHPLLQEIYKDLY
Chain of Aryl hydrocarbon receptor (Homo sapiens) (P35869 whole entry, looked up): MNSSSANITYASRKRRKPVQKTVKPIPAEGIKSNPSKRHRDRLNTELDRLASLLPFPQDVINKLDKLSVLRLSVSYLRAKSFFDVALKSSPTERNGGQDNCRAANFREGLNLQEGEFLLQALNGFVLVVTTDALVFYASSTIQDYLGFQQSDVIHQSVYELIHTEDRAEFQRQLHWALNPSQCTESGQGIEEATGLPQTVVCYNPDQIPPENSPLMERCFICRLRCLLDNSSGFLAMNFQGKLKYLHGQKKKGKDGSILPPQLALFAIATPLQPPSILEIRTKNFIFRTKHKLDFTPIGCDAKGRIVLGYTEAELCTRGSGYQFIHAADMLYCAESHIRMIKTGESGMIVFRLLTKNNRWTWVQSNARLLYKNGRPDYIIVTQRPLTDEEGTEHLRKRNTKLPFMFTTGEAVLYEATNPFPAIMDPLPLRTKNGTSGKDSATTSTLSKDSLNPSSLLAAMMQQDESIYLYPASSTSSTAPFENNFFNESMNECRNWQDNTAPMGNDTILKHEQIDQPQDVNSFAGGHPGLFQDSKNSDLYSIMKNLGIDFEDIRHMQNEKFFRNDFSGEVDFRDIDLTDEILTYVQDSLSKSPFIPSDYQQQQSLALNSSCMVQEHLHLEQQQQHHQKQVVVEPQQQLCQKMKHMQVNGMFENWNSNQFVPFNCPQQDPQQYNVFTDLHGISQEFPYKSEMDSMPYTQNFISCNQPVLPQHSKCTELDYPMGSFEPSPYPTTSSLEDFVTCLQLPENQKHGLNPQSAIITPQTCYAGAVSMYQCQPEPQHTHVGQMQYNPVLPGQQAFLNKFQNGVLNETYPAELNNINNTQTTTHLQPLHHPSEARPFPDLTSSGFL

CC(C)NC[C@@H](O)COc1cccc2ccccc12
inactive: Potency [1] | outcome [2] | Potency [3] | Potency [4] | outcome [5] | Potency [6]

C=CCCCCCCCCO
inactive: Potency [1] | Potency [7] | Potency [3] | Potency [8] | outcome [5]

Cc1cccc(C)c1NC(=O)CN1CCCCCC1
inactive: Potency [1] | outcome [2] | Potency [7] | Potency [3] | Potency [8] | Potency [4] | outcome [5] | Potency [6]

CN1CCN(c2c(F)cc3c(=O)c(C(=O)O)cn4c3c2SCC4)CC1
inactive: Potency [1] | outcome [2] | Potency [7] | Potency [8] | Potency [4] | outcome [5] | Potency [6]

Cn1cnc2c(F)c(Nc3ccc(Br)cc3Cl)c(C(=O)NOCCO)cc21
inactive: Potency [1] | Potency [7] | Potency [9] | Potency [3] | Potency [4] | outcome [5] | Potency [6]

NC(Cc1ccc(F)cc1)C(=O)O (stereo not given)
inactive: activity change, negative = cytotoxicity [1] -2.35% [at 8.47 µM] | activation [7] 0.33% [at 7.08 µM] | ratio activity, negative = inhibition [9] 6.5% [at 5.95 µM] | activity change, negative = cytotoxicity [3] -1.09% [at 5.95 µM] | activation [8] -7.28% [at 8.36 µM] | viability change, negative = cytotoxic [4] -1.52% [at 8.36 µM] | activity change, negative = cytotoxicity [5] -7.91% [at 5.95 µM]

CC(C)CCCCCCc1ccc(OCCOCCO)cc1
inactive: Potency [1] | outcome [2] | Potency [7] | Potency [3] | Potency [8] | Potency [4] | outcome [5] | Potency [6]

OCCN(CCO)CCN(CCO)CCO
inactive: Potency [1] | outcome [2] | Potency [7] | Potency [3] | Potency [4] | outcome [5] | Potency [6]

CCN(CCCc1ccccc1)CCCc1ccccc1
inactive: Potency [1] | outcome [2] | Potency [7] | Potency [4] | outcome [5] | Potency [6]

CC(C)C[C@H](NC(=O)OCC1c2ccccc2-c2ccccc21)C(=O)O
inactive: Potency [1] | outcome [2] | Potency [3] | Potency [8] | Potency [4] | outcome [5] | Potency [6]

CCC(=O)O[C@]1(C(=O)SCF)[C@H](C)C[C@H]2[C@@H]3C[C@H](F)C4=CC(=O)C=C[C@]4(C)[C@@]3(F)[C@@H](O)C[C@@]21C
inactive: Potency [1] | Potency [7] | Potency [9] | Potency [3] | Potency [8] | Potency [4] | outcome [5] | Potency [6]

CCCCCCC
inactive: Potency [1] | outcome [2] | Potency [7] | Potency [3] | Potency [8] | Potency [4] | outcome [5]

O=CCCc1ccccc1
inactive: Potency [1] | outcome [2] | Potency [8] | outcome [5] | Potency [6]

FC(F)(F)c1ccccc1
inactive: Potency [1] | outcome [2] | Potency [9] | Potency [3] | Potency [4] | Potency [6]

CCCCNc1cc(C(=O)O)cc(S(N)(=O)=O)c1Oc1ccccc1
inactive: Potency [1] | outcome [2] | Potency [8] | Potency [4] | outcome [5] | Potency [6]

CCN(O)CC
inactive: Potency [1] | Potency [7] | Potency [3] | Potency [8] | outcome [5] | Potency [6]

NC(=O)Cc1cccc(C(=O)c2ccccc2)c1N
inactive: Potency [1] | Potency [7] | Potency [9] | Potency [3] | Potency [8] | Potency [4] | outcome [5] | Potency [6]

Cc1c(N)cccc1N
inactive: Potency [1] | outcome [2] | Potency [3] | Potency [4] | outcome [5] | Potency [6]

O=C(O[C@@H](C(=O)O)[C@@H](OC(=O)c1ccccc1)C(=O)O)c1ccccc1
inactive: Potency [1] | outcome [2] | Potency [7] | Potency [3] | Potency [8] | outcome [5] | Potency [6]

OC[C@H]1O[C@@H](O[C@H]2[C@H](O)[C@@H](O)[C@H](O)O[C@@H]2CO)[C@H](O)[C@@H](O)[C@H]1O
inactive: Potency [1] | outcome [2] | Potency [7] | Potency [3] | Potency [8] | Potency [4] | outcome [5]

Cc1ccsc1C(=CCCN1CCC[C@@H](C(=O)O)C1)c1sccc1C
inactive: Potency [1] | outcome [2] | Potency [7] | Potency [3] | Potency [4] | outcome [5]

Cc1ccc(C(C)C)cc1O
inactive: Potency [1] | outcome [2] | Potency [7] | Potency [3] | Potency [8] | Potency [4] | outcome [5] | Potency [6]

Cc1nc(-c2ccccn2)ncc1C(=O)Nn1cc(C)c2cc(F)ccc21
inactive: Potency [1] | outcome [2] | Potency [3] | Potency [4] | outcome [5] | Potency [6]

CCC/C=C/CO
inactive: Potency [10] | outcome [2] | Potency [7] | Potency [8] | Potency [4] | outcome [5] | Potency [6]

Cc1cc(NS(=O)(=O)c2ccc(N)cc2)nc(C)n1
inactive: Potency [10] | Potency [7] | Potency [9] | Potency [3] | Potency [8] | Potency [4] | outcome [5]

Cc1ccccc1C(=O)Nc1ccc(C(=O)N2CCCC(O)c3cc(Cl)ccc32)c(C)c1 (stereo not given)
inactive: Potency [1] | Potency [9] | Potency [3] | Potency [8] | Potency [4] | outcome [5] | Potency [6]
